# Test results as given in PubChem BioAssay AID1063 (University of Pittsburgh Molecular Library Screening Center, 2008).
# Hit rate of the full screen: of about 200,000 compounds, about 18,000 (9%) were called active. No stated cut-off is given here; in the data, active means inhibition above about 50%; inactive means the rest. For the sample, actives were picked, then their nearest neighbours and some compounds at random.
# Assay: Leishmania major promastigote growth inhibition, primary screen (AID 1063);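 further: promastigotes grown with compound for 44 hours at 28 °C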
# Details: Leishmania major promastigotes, resazurin fluorescence viability; at 10 µM; hits give high values
row,Compound,inhibition
1,COc1ccc(C2NC(=S)NC3=C2CCc2ccccc23)cc1OC (stereo not given),57.7% (active)
2,CCOc1ccccc1-n1c(SCC(=O)NCc2ccco2)nnc1-c1ccncc1,67.1% (active)
3,CC(C)(C)NC(=O)CN(C(=O)c1ccc(Cl)nc1)c1cccc2ccccc12,31.5% (inactive)
4,CCn1c(CNC(=O)c2ccco2)nnc1SCC(=O)Nc1cccc(F)c1,-1.95% (inactive)
5,O=C(Cn1nnc(-c2ccccc2)n1)NCc1ccc2c(c1)OCO2,-6.91% (inactive)
6,COc1cc(S(=O)(=O)N2CCOCC2)ccc1NC(=O)COc1ccc(N(C)S(=O)(=O)c2ccc(C)cc2)cc1,94% (active)
7,CC1=NNC(=O)C1CCC(=O)N/N=C\c1cccc(Cl)c1 (stereo not given),0.75% (inactive)
8,CCC(CC)C(=O)N1CCN(c2cccc(C)c2C)CC1,-3.72% (inactive)
9,Cc1cc(NC(=O)CSc2nnc(Nc3ccccc3F)s2)no1,0.51% (inactive)
10,Cc1cc(/C=C2/C(=N)N3C(=NC2=O)SN=C3S(C)(=O)=O)c(C)n1-c1ccccc1,3.11% (inactive)
11,COc1ccc(OC)c(S(=O)(=O)NCCC(C)C)c1,-7.99% (inactive)
12,Cc1cccc(NC(=O)c2sc(-c3ccccc3)nc2-c2ccc([N+](=O)[O-])cc2)c1,99.5% (active)
13,CCOc1cc(C)c(Cl)cc1S(=O)(=O)n1nnc2ccccc21,1.2% (inactive)
14,CCOc1c(OC)cc(C2C(C#N)=C(N)Oc3n[nH]c(-c4ccncc4)c32)cc1OC (stereo not given),6.78% (inactive)
15,Cc1cccc(-n2c(=O)c3c(C)c(C)sc3n(CC(N)=O)c2=O)c1,4.25% (inactive)
16,NNC(=O)c1cnn(-c2ccccc2)c1C(F)(F)F,-1.35% (inactive)
17,CN(Cc1ccccc1)Cc1ccccc1F,-3.21% (inactive)
18,CCCNCc1cc(OCC)c(OCC(=O)Nc2ccccc2)cc1Br,33.5% (inactive)
19,CC(C)C(C)(C#N)NC(=O)CSc1nncn1-c1ccccc1 (stereo not given),-0.78% (inactive)
20,Cn1c(-c2ccccc2)c[n+]2c1CCCCC2,0.17% (inactive)
21,O=C(/C=C/c1ccccc1)c1ccccc1O,9.25% (inactive)
22,O=C(Nc1cccc([N+](=O)[O-])c1)Nc1ccc(Cl)cn1,-0.05% (inactive)
23,CCOc1ccc(N(CC(=O)NCCc2ccc(OC)cc2)S(C)(=O)=O)cc1,-6.74% (inactive)
24,Cc1ccc(-c2csc(SCC(=O)Nc3cc(C)on3)n2)cc1,-6.88% (inactive)
25,Cc1cc(C)n(CC(=O)Nc2ccc([N+](=O)[O-])cc2)n1,-2.52% (inactive)
